Conditions in all cases: mRNA level, 48 h; actives raise or lower the signal
Read-out in one assay: CYP4A11 (gene 1579)
Briefly: LTEA_HepaRG_CYP4A11: Life Technologies and Expression Analysis (LTEA) Assay for CYP4A11 using HepaRG (AID 2283486). The essentials: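 CYP4A11 transcript levels were quantified by TaqMan qRT-PCR after HepaRG human liver cells were treated for 48 hours with test chemicals (top 100 uM, half-log dilutions, 0.5% DMSO). Gain or loss of signal was fitted relative to DMSO.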

Read-out in assay [1]: Cytochrome P450 3A4 (Homo sapiens) (UniProt P08684)
In words: LTEA_HepaRG_CYP3A4: Life Technologies and Expression Analysis (LTEA) Assay for CYP3A4 using HepaRG (AID 2283487). The essentials: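 Differentiated HepaRG cells in serum-free induction medium exposed in duplicate for 48 h to 8 half-log concentrations up to 100 uM in 0.5% DMSO. CYP3A4 mRNA measured by qRT-PCR normalized to ACTB, GAPDH and POLR2A; bidirectional fit versus DMSO.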

Read-out in assay [2]: DNA damage-inducible transcript 3 (DDIT3), DDIT3 (gene 1649)
In words: LTEA_HepaRG_DDIT3: Life Technologies and Expression Analysis (LTEA) Assay for DNA damage-inducible transcript 3 (DDIT3) using HepaRG (AID 2283488). The essentials:
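HepaRG cells, 48 h after plating, exposed 48 h in serum-free induction medium to 8 half-log concentrations up to 100 uM in 0.5% DMSO, in duplicate. DDIT3 mRNA measured by TaqMan qRT-PCR, normalized to ACTB, GAPDH and POLR2A. Fitted bidirectionally against DMSO.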

Read-out in assay [3]: Pro-epidermal growth factor (Homo sapiens) (UniProt P01133)
In words: LTEA_HepaRG_EGF: Life Technologies and Expression Analysis (LTEA) Assay for Epidermal growth factor (EGF) using HepaRG (AID 2283489). The essentials: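 qRT-PCR readout of EGF transcript after 48 h chemical exposure of HepaRG cells; eight concentrations from 100 uM down in half-log steps, duplicate wells, 0.5% DMSO vehicle. Bidirectional curve fitting against DMSO baseline.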

Read-out in assay [4]: Ezrin (EZR), EZR (gene 7430)
Briefly: LTEA_HepaRG_EZR: Life Technologies and Expression Analysis (LTEA) Assay for Ezrin (EZR) using HepaRG (AID 2283491). The essentials: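 Differentiated human HepaRG cells, 48 h after plating, were exposed in serum-free induction medium for 48 hours to eight half-log concentrations up to 100 uM in 0.5% DMSO. EZR mRNA was measured by TaqMan qRT-PCR, normalized to ACTB, GAPDH and POLR2A, and fitted bidirectionally against DMSO.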

Read-out in assay [5]: Cytochrome P450 3A7 (Homo sapiens) (UniProt P24462)
Briefly: LTEA_HepaRG_CYP3A7: Life Technologies and Expression Analysis (LTEA) Assay for CYP3A7 using HepaRG (AID 2283492). The essentials:
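CYP3A7 transcript levels were read by TaqMan qRT-PCR on Fluidigm arrays after 48 h chemical exposure of human HepaRG cells, with housekeeping-gene normalisation. Eight half-log concentrations up to 100 uM in 0.5% DMSO were tested in duplicate.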

Read-out in assay [6]: Fatty Acid-Binding Protein 1 (FABP1), FABP1 (gene 2168)
In words: LTEA_HepaRG_FABP1: Life Technologies and Expression Analysis (LTEA) Assay for Fatty Acid-Binding Protein 1 (FABP1) using HepaRG (AID 2283494). The essentials: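 HepaRG, 48 h post-plating switched to serum-free induction medium, then dosed 48 h (duplicate, 8 pts, ≤100 uM, 0.5% DMSO). RNA → Fluidigm TaqMan qRT-PCR, FABP1 normed to ACTB/GAPDH/POLR2A. Bidirectional curve fit vs DMSO.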

Read-out in assay [7]: Cytochrome P450 4A22 (Homo sapiens) (UniProt Q5TCH4)
Briefly: LTEA_HepaRG_CYP4A22: Life Technologies and Expression Analysis (LTEA) Assay for Cytochrome P450 4A22 (CYP4A22) using HepaRG (AID 2283495). The essentials:
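HepaRG, 48 h post-plating -> serum-free induction medium; dosed 48 h, duplicate, 8 conc. (100 uM top, half-log), 0.5% DMSO. Readout: CYP4A22 mRNA by qRT-PCR, ACTB/GAPDH/POLR2A normalization; gain/loss fit relative to DMSO.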

Read-out in another assay: CYP3A5 (gene 1577)
Briefly: LTEA_HepaRG_CYP3A5: Life Technologies and Expression Analysis (LTEA) Assay for CYP3A5 using HepaRG (AID 2283493). The essentials: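 HepaRG cells, plated 48 h then in serum-free induction medium, dosed in duplicate for 48 h with eight half-log concentrations up to 100 uM in 0.5% DMSO. Gene mRNA by Fluidigm TaqMan qRT-PCR, normalized to ACTB, GAPDH, POLR2A.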

Read-out in assay [8]: Early growth response protein 1 (EGR1) transcription factor, EGR1 (gene 1958)
Briefly: LTEA_HepaRG_EGR1: Life Technologies and Expression Analysis (LTEA) Assay for Early growth response protein 1 (EGR1) transcription factor using HepaRG (AID 2283490). The essentials:
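Read-out is EGR1 mRNA level by qRT-PCR, normalized to three housekeeping genes and analysed for gain or loss of signal against 0.5% DMSO. Source cells: human HepaRG, treated 48 h at up to 100 uM in half-log dilutions.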

The values that follow come from PubChem BioAssay (EPA / NIEHS).

Structures are written as SMILES. Activity calls are given as the source filed them. Rule for the calls: active = hit-call score of the fitted dose curve at least 0.9, where 1 is the maximum; inactive = score below 0.9.

Sequence of Cytochrome P450 3A7 (Homo sapiens) (P24462 whole entry, looked up): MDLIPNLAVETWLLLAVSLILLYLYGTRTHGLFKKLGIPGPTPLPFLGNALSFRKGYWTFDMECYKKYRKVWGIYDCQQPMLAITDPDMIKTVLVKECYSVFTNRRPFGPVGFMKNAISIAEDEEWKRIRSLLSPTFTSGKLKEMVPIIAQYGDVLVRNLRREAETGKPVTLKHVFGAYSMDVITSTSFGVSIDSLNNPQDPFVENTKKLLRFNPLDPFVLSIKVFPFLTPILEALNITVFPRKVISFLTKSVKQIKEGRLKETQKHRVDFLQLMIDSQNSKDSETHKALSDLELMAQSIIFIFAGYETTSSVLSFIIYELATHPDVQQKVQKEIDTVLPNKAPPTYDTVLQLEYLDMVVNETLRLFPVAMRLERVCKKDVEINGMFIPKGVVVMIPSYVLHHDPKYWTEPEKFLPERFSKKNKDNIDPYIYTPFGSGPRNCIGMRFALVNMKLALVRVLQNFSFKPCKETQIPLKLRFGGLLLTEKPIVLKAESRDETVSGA
Sequence of Cytochrome P450 3A4 (Homo sapiens) (P08684 whole entry, looked up): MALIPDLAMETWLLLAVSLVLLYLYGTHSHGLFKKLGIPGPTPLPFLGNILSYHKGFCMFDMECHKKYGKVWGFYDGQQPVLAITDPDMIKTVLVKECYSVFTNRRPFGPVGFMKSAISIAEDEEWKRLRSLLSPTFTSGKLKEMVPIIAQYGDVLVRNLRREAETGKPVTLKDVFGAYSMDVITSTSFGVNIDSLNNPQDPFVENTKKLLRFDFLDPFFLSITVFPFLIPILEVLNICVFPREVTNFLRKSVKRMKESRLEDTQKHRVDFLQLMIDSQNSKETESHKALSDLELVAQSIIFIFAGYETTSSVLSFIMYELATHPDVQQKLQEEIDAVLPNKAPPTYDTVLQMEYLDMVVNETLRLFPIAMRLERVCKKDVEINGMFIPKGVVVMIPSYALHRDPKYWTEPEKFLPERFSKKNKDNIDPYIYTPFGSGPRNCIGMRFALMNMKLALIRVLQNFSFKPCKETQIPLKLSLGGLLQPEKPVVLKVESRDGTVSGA

Broadly, the AC50 is the concentration giving half of the maximal activity seen. Turning to `Cc1oc2c(NC(=O)c3c(Cl)cccc3Cl)cccc2c1C(C)(C)O`, the AC50 is 24.6 µM (active) with CYP4A11 (gene 1579); 81.9 µM (active) in assay [1]; 33.2 µM (active) in [2]; 31.6 µM (active) in assay [5]; 62.1 µM (active) in assay [6]; 31.5 µM (active) in [7]. In addition, the compound was classed as inactive in [3] and in [4].

Consider `O=C(OCCCCCCOC(=O)c1ccccc1)c1ccccc1`, for which the call (with CYP4A11 (gene 1579); in assay [1]; in assay [2]; in assay [3]; in assay [4]; in [5]) was inactive. The compound was classed as inactive (with CYP3A5 (gene 1577); in assay [6]; in assay [7]).

As to `c1ccc2ccccc2c1`, the call (with CYP4A11 (gene 1579); in assay [2]; in [3]; in [8]; in [4]; in assay [5]) was inactive. The result (with CYP3A5 (gene 1577); in [6]; in assay [7]) was inactive.

Turning to `C[C@]12CC[C@@H]3c4ccc(O)cc4CC[C@H]3[C@@H]1CC[C@H]2O`, the results for the AC50 (with CYP4A11 (gene 1579); in [6]; in [7]) were 78.2 µM (active), 74.3 µM (active) and 76 µM (active), respectively. In addition, the call (in [1]; in [2]; in assay [3]; in assay [4]; in the assay with CYP3A5 (gene 1577)) was inactive.

In the case of `O=C=NCCCCCCN=C=O`, the result (in the assay with CYP4A11 (gene 1579); in assay [1]; in assay [2]; in assay [3]; in assay [4]; in assay [5]) was inactive. The result in assay [6] and in assay [7] was inactive.

Consider `CCCCOC(=O)CC(CC(=O)OCCCC)(OC(C)=O)C(=O)OCCCC`, for which the result (in the assay with CYP4A11 (gene 1579); in assay [2]; in [3]; in assay [4]; in [5]; in the assay with CYP3A5 (gene 1577)) was inactive. Besides, the call in assay [6] and in assay [7] was inactive.

Take `Cc1cn([C@H]2C[C@H](N=[N+]=[N-])[C@@H](CO)O2)c(=O)[nH]c1=O`: the outcome (with CYP4A11 (gene 1579); in assay [1]; in assay [2]; in assay [3]; in [4]; in assay [5]) was inactive. In addition, the outcome in assay [6] and in assay [7] was inactive.

For `Clc1ccccc1C(c1ccccc1)(c1ccccc1)n1ccnc1`, the AC50 with CYP4A11 (gene 1579) is 15.8 µM (active); in assay [2], 86.5 µM (active); in assay [3], 15.8 µM (active); in [6], 18.1 µM (active); in assay [7], 15.7 µM (active). Besides, the compound was classed as inactive in [4] and in assay [5].

Consider `O=C(O)Cc1cc(I)c(Oc2ccc(O)c(I)c2)c(I)c1`, for which the AC50 is 74 µM (active) with CYP4A11 (gene 1579); 41.6 µM (active) in [1]; 78.9 µM (active) in assay [2]; 0.0294 µM (active) in [5]; 89.8 µM (active) in assay [6]; 0.063 µM (active) in assay [7]. In addition, the compound was called inactive in [3] and in [4].

For `CN(C)C(=O)C1(N2CCCCC2)CCN(CC[C@@]2(c3ccc(Cl)c(Cl)c3)CN(C(=O)c3ccccc3)CCO2)CC1`, the concentration at half-maximal activity (AC50) with CYP4A11 (gene 1579) was 14.9 µM (active); in assay [1] it was 25.7 µM (active); in [2] it was 17.5 µM (active); in assay [3], 25.3 µM (active); in assay [4], 60.6 µM (active); in [5], 24.7 µM (active). In addition, in assay [6], the AC50 was 17 µM (active). Further, the result (in the assay with CYP3A5 (gene 1577); in assay [7]) was inactive.

Regarding `c1ccc2n[nH]nc2c1`, the result (in the assay with CYP4A11 (gene 1579); in assay [1]; in assay [2]; in assay [3]; in assay [4]; in assay [6]) was inactive.

With `CC(C)(C)c1cc(/C=C2\SC(N)=NC2=O)cc(C(C)(C)C)c1O`, the AC50 with CYP4A11 (gene 1579) is 29.1 µM (active); in assay [1], 90.9 µM (active); in assay [2] it was 22.8 µM (active); in assay [5], 27.6 µM (active); with CYP3A5 (gene 1577), 93.5 µM (active); in assay [6], 14.8 µM (active). The call in assay [3], in [4] and in assay [7] was inactive.

Turning to `CC/C(=C(/CC)c1ccc(O)cc1)c1ccc(O)cc1`, the AC50 with CYP4A11 (gene 1579) is 83.4 µM (active); in [2], 67.6 µM (active); in assay [6], 94.1 µM (active). Moreover, the outcome in assay [3], in assay [4], in assay [5] and in [7] was inactive.

In the case of `CN(C)c1ccc(C(=C2C=CC(=[N+](C)C)C=C2)c2ccc(N(C)C)cc2)cc1`, the AC50 with CYP4A11 (gene 1579) was 3.37 µM (active); in [2] it was 1.38 µM (active); in assay [3] it was 88.8 µM (active); in assay [8], 67.6 µM (active); in [4], 32 µM (active); with CYP3A5 (gene 1577), 24.6 µM (active). The AC50 in assay [6] is 2.76 µM (active); in [7], 3.65 µM (active).

As to `Oc1ccc2ccccc2c1`, the call (with CYP4A11 (gene 1579); in assay [1]; in assay [2]; in [3]; in [4]; in assay [5]) was inactive. For the same compound, the outcome in assay [6] and in assay [7] was inactive.

Consider `c1ccc(C[n+]2cccc3ccccc32)cc1`, for which the AC50 was 22.3 µM (active) with CYP4A11 (gene 1579); 33.4 µM (active) in assay [1]; 30.9 µM (active) in [2]; 14.7 µM (active) in assay [4]; 31.7 µM (active) in assay [5]; 31.7 µM (active) in assay [6]. In assay [7], the AC50 was 22.6 µM (active). Besides, the compound was classed as inactive in assay [3].

Consider `CN1C(=O)CC[C@H]1c1cccnc1`, for which the outcome (with CYP4A11 (gene 1579); in assay [1]; in assay [2]; in [3]; in assay [4]; in assay [5]) was inactive. Also, the outcome in assay [6] and in [7] was inactive.

In the case of `CC(=O)N1CCN(c2ccc(OC[C@H]3CO[C@](Cn4ccnc4)(c4ccc(Cl)cc4Cl)O3)cc2)CC1`, the AC50 with CYP4A11 (gene 1579) was 12.4 µM (active); in assay [2], 12.9 µM (active); in assay [8], 38.4 µM (active); in assay [6], 12.7 µM (active). Further, the outcome in assay [4] was inactive.

Take `C[C@]12CC[C@@H]3c4ccc(O)cc4CC[C@H]3[C@@H]1CCC2=O`: the AC50 is 64.5 µM (active) in assay [2], 22.4 µM (active) in assay [3] and 30.8 µM (active) in assay [6]. Besides, the compound was classed as inactive in [4].

With `O=CCCCC=O`, the outcome (in the assay with CYP4A11 (gene 1579); in assay [1]; in assay [2]; in assay [3]; in assay [4]; in assay [5]) was inactive. The result in [6] and in [7] was inactive.

For the compound `O=c1c(-c2ccc(O)cc2)coc2cc(O)cc(O)c12`, the compound was called inactive (in the assay with CYP4A11 (gene 1579); in assay [1]; in assay [2]; in assay [3]; in assay [4]; in assay [5]). The compound was classed as inactive in [6] and in assay [7].
